According to PMC11062922 (Nature Chemical Biology, 2023):
Like-named read-outs stand apart in the source and are kept apart here.

Assays:
Parameters in all cases: species or system human, MV4-11 + K-562 + COLO205 + SK-N-BE2 + OVCAR-8
[1] = system: ABL1; details: read-out: apparent Kd, n = 1
[2] = system: ABL2; details: read-out: apparent Kd, n = 1
[3] = system: EPHA2; details: read-out: apparent Kd, n = 1
[4] = system: ROCK2; details: read-out: apparent Kd, n = 1
[5] = system: SRC; details: read-out: apparent Kd, n = 1
[6] = system: YES1; details: read-out: apparent Kd, n = 1
[7] = system: HCK; details: read-out: apparent Kd, n = 1
[8] = system: PHKG2; details: read-out: apparent Kd, n = 1
[9] = system: PRKX; details: read-out: apparent Kd, n = 1
[10] = system: PTK6; details: read-out: apparent Kd, n = 1
[11] = system: MAPK10; details: read-out: apparent Kd; compound concentrations:100 nM and 1000 nM (sheet 'Samples'); n = 1
[12] = system: MAPK8; details: read-out: apparent Kd; compound concentrations:100 nM and 1000 nM (sheet 'Samples'); n = 1
[13] = system: RIOK2; details: read-out: apparent Kd; compound concentrations:100 nM and 1000 nM (sheet 'Samples'); n = 1
[14] = system: STK16; details: read-out: apparent Kd; compound concentrations:100 nM and 1000 nM (sheet 'Samples'); n = 1
[15] = system: STK3; details: read-out: apparent Kd; compound concentrations:100 nM and 1000 nM (sheet 'Samples'); n = 1
[16] = system: CSNK1E; details: read-out: apparent Kd, n = 1
[17] = system: TNIK; details: read-out: apparent Kd; compound concentrations: 100 nM and 1000 nM (sheet 'Samples'), CATDS: 3.2855545776320001E-2; n = 1
[18] = system: CSNK1A1; details: read-out: apparent Kd; compound concentrations:100 nM and 1000 nM (sheet 'Samples'); n = 1
[19] = system: ADCK1; details: read-out: apparent Kd; compound concentrations: 100 nM and 1000 nM (sheet 'Samples'), CATDS: 2.5462418576412099E-2; n = 1
[20] = compound concentrations:100 nM and 1000 nM (sheet 'Samples')

CN(c1ccc(NC(=O)Nc2cccc(Cl)c2)cc1)c1ccnc(N)n1.Cl [GW830707A]
potency estimated from few doses ([1]; compound concentrations: 100 nM and 1000 nM (sheet 'Samples'), CATDS: 1.69612830125371E-2): 90.3 nM | potency estimated from few doses ([2]; compound concentrations: 100 nM and 1000 nM (sheet 'Samples'), CATDS: 3.1249349132144801E-2): 18.9 nM | potency estimated from few doses ([3]; compound concentrations: 100 nM and 1000 nM (sheet 'Samples'), CATDS: 2.1264502158694101E-2): 44.8 nM | potency estimated from few doses ([4]; compound concentrations: 100 nM and 1000 nM (sheet 'Samples'), CATDS: 3.3185939241444598E-2): 16.9 nM | potency estimated from few doses ([5]; compound concentrations: 100 nM and 1000 nM (sheet 'Samples'), CATDS: 2.2534153996718501E-2): 38.6 nM | potency estimated from few doses ([6]; compound concentrations: 100 nM and 1000 nM (sheet 'Samples'), CATDS: 2.3597692911318701E-2): 34.5 nM

Clc1cc(Cl)cc(Nc2ccnc(Nc3cc(Cl)cc(Cl)c3)n2)c1 [GSK175726A]
potency estimated from few doses ([1]; compound concentrations: 100 nM and 1000 nM (sheet 'Samples'), CATDS: 2.5998529843594201E-2): 83.2 nM | potency estimated from few doses ([2]; compound concentrations: 100 nM and 1000 nM (sheet 'Samples'), CATDS: 0.155143101703651): 7.68 nM | potency estimated from few doses ([3]; compound concentrations: 100 nM and 1000 nM (sheet 'Samples'), CATDS: 3.0586231323348499E-2): 64 nM | potency estimated from few doses ([7]; compound concentrations: 100 nM and 1000 nM (sheet 'Samples'), CATDS: 1.3478571983596799E-2): 316 nM | potency estimated from few doses ([8]; compound concentrations: 100 nM and 1000 nM (sheet 'Samples'), CATDS: 8.5028793142563602E-3): 1680 nM | potency estimated from few doses ([9]; compound concentrations: 100 nM and 1000 nM (sheet 'Samples'), CATDS: 1.0278626389666701E-2): 722 nM | potency estimated from few doses ([10]; compound concentrations: 100 nM and 1000 nM (sheet 'Samples'), CATDS: 9.7207770515578794E-3): 894 nM | potency estimated from few doses ([5]; compound concentrations: 100 nM and 1000 nM (sheet 'Samples'), CATDS: 2.4757216834404398E-2): 90.3 nM | potency estimated from few doses ([6]; compound concentrations: 100 nM and 1000 nM (sheet 'Samples'), CATDS: 2.3154900781863899E-2): 101 nM

CN1C[C@@H]2Cn3c(c(C4=C(c5cn(C)c6ccccc56)C(=O)NC4=O)c4ccccc43)C[C@H]2C1.Cl [RO0320234-001]
potency estimated from few doses [1, 20]: 93.7 nM | potency estimated from few doses [2, 20]: 5.56 nM | potency estimated from few doses [3, 20]: 59.7 nM | potency estimated from few doses [7, 20]: 317 nM | potency estimated from few doses [8, 20]: 2180 nM | potency estimated from few doses [9, 20]: 925 nM | potency estimated from few doses [10, 20]: 970 nM | potency estimated from few doses [5, 20]: 120 nM | potency estimated from few doses [6, 20]: 97.8 nM

CNC(=O)c1ccccc1Nc1nc(Nc2ccc(N3CCOCC3)cc2)ncc1Cl.Cl [GSK1576028A]
potency estimated from few doses [1, 20]: 1640 nM | potency estimated from few doses [7, 20]: 676 nM | potency estimated from few doses [11]: 60.1 nM | potency estimated from few doses [12]: 88.4 nM | potency estimated from few doses [10, 20]: 297 nM | potency estimated from few doses [13]: 2140 nM | potency estimated from few doses [5, 20]: 1280 nM | potency estimated from few doses [14]: 1770 nM | potency estimated from few doses [15]: 1270 nM | potency estimated from few doses [6, 20]: 322 nM

Cc1ccc2c(-c3ccncc3)c(-c3ccc(F)cc3)nn2c1.Cl [GW461484A]
potency estimated from few doses [1, 20]: 1220 nM | potency estimated from few doses [2, 20]: 571 nM | potency estimated from few doses [16, 20]: 673 nM | potency estimated from few doses [3, 20]: 754 nM | potency estimated from few doses [7, 20]: 755 nM | potency estimated from few doses [8, 20]: 1600 nM | potency estimated from few doses [10, 20]: 871 nM | potency estimated from few doses [5, 20]: 593 nM | potency estimated from few doses [6, 20]: 556 nM

NCCNS(=O)(=O)c1ccc(-c2ccnc3[nH]ccc23)cc1 [GSK977617A]
potency estimated from few doses [1, 20]: 681 nM | potency estimated from few doses [2, 20]: 277 nM | potency estimated from few doses [3, 20]: 441 nM | potency estimated from few doses [7, 20]: 765 nM | potency estimated from few doses [9, 20]: 487 nM | potency estimated from few doses [13]: 1170 nM | potency estimated from few doses [4, 20]: 97.3 nM | potency estimated from few doses [5, 20]: 589 nM | potency estimated from few doses [6, 20]: 518 nM

Fc1ccc(-c2c(-c3ccncc3)[nH]c3cccnc23)cc1 [RO1153853-000]
potency estimated from few doses ([16]; compound concentrations: 100 nM and 1000 nM (sheet 'Samples'), CATDS: 9.9990073063758705E-2): 274 nM

Cl.ON=C1CCc2cc(-c3nc(C4CCNCC4)[nH]c3-c3ccncc3)ccc21 [SB-614067-R]
potency estimated from few doses [16, 20]: 1190 nM

CCn1c(-c2nonc2N)nc2c(C#CC(C)(C)O)nc(OCCN)cc21.CCn1c(-c2nonc2N)nc2c(C#CC(C)(C)O)nc(OCCN)cc21.Cl.Cl [GSK902056A]
potency estimated from few doses [9, 20]: 176 nM

CCn1c(-c2nonc2N)nc2c(-c3ccccc3)ncc(OCCCN)c21.CCn1c(-c2nonc2N)nc2c(-c3ccccc3)ncc(OCCCN)c21.O=C(O)C(F)(F)F.O=C(O)C(F)(F)F [GSK260205A]
potency estimated from few doses ([16]; compound concentrations: 100 nM and 1000 nM (sheet 'Samples'), CATDS: 3.6163147578600598E-2): 706 nM | potency estimated from few doses [17]: 950 nM

CCn1c(-c2nonc2N)nc2c(C#CC(C)(C)O)nc(CN3CCCC3)cc21 [GSK1000163A]
potency estimated from few doses ([9]; compound concentrations: 100 nM and 1000 nM (sheet 'Samples'), CATDS: 0.25481287922850399): 759 nM

Cl.Nc1c(C(=O)c2cccc(C#CCN3CCCCC3)c2)cnn1-c1ccc(F)cc1 [RO1154461-001]
potency estimated from few doses ([1]; compound concentrations: 100 nM and 1000 nM (sheet 'Samples'), CATDS: 1.29854856136426E-2): 806 nM | potency estimated from few doses ([2]; compound concentrations: 100 nM and 1000 nM (sheet 'Samples'), CATDS: 1.9255632348685402E-2): 323 nM | potency estimated from few doses ([3]; compound concentrations: 100 nM and 1000 nM (sheet 'Samples'), CATDS: 1.6105152878217399E-2): 472 nM | potency estimated from few doses ([7]; compound concentrations: 100 nM and 1000 nM (sheet 'Samples'), CATDS: 1.18075673820272E-2): 1060 nM | potency estimated from few doses ([10]; compound concentrations: 100 nM and 1000 nM (sheet 'Samples'), CATDS: 1.35601917152245E-2): 717 nM | potency estimated from few doses ([5]; compound concentrations: 100 nM and 1000 nM (sheet 'Samples'), CATDS: 1.30987485498882E-2): 787 nM | potency estimated from few doses ([6]; compound concentrations: 100 nM and 1000 nM (sheet 'Samples'), CATDS: 1.4471532311659799E-2): 608 nM

CC(C)N1CCC(n2cnc(-c3ccc(F)cc3)c2-c2ccnc(N)n2)CC1 [SB-223132]
potency estimated from few doses [1, 20]: 1110 nM | potency estimated from few doses [2, 20]: 723 nM | potency estimated from few doses [18]: 158 nM | potency estimated from few doses [16, 20]: 77.8 nM | potency estimated from few doses [3, 20]: 735 nM | potency estimated from few doses [7, 20]: 969 nM | potency estimated from few doses [11]: 1330 nM | potency estimated from few doses [10, 20]: 1390 nM | potency estimated from few doses [5, 20]: 964 nM | potency estimated from few doses [6, 20]: 758 nM

CN(c1ccc(NC(=O)N2CCN(CCCN3CCOCC3)CC2)cc1)c1ccnc(Nc2ccc(CS(C)(=O)=O)cc2)n1.Cl [GW830899A]
potency estimated from few doses ([1]; compound concentrations: 100 nM and 1000 nM (sheet 'Samples'), CATDS: 2.13093198764688E-2): 1300 nM | potency estimated from few doses [19]: 867 nM

Cl.NCc1ccc(-c2nc(-c3ccc(Cl)c(O)c3)c(-c3ccncc3)[nH]2)cc1 [SB-476429-A]
potency estimated from few doses [16, 20]: 1380 nM

O=C1NC(=O)C(N2CCc3ccccc32)=C1c1ccccc1Cl [SB-373598]
potency estimated from few doses [1, 20]: 172 nM | potency estimated from few doses [2, 20]: 329 nM | potency estimated from few doses [3, 20]: 87.4 nM | potency estimated from few doses [7, 20]: 312 nM | potency estimated from few doses [8, 20]: 872 nM | potency estimated from few doses [9, 20]: 367 nM | potency estimated from few doses [10, 20]: 606 nM | potency estimated from few doses [5, 20]: 134 nM | potency estimated from few doses [6, 20]: 128 nM
